Results from PubChem BioAssay.
Results with a measured potency or affinity are listed apart. Results filed as inconclusive are left out. Calls of active or inactive are those of the source. Unless noted, how the calls were made is not given here.

Legend:
[1] = RMG-1 ovarian cancer cell viability loss – cherry-pick, dose response (AID 687029;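 active means signal drop whose fitted half-maximal concentration is at most twice the top valid dose, in every test run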;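 further: cells exposed to compound for 96 hours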)
[2] = IOSE-T80 viability loss, PAX8-independent line – cell-based, cherry-pick, selectivity assay for PAX8 inhibitor project, dose response (AID 687032;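 active means fitted half-maximal concentration for viability loss no higher than twice the top valid dose, in every repeat run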;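 further: cells exposed to compound for 96 h before reading; 0% = neutral control wells and -100% = 2 µM mitoxantrone kill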)
[3] = CMV-driven luciferase expression suppression in HEK293 – cell-based, luminescence, dry powder, counter-screen for Pax8 inhibitor project, dose response (AID 743020;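 active means signal-lowering compounds whose fitted half-maximal concentration is at or below twice the top tested dose in every run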;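 further: HEK293 cells stably expressing the CMV luciferase reporter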)
[4] = general cell-killing toxicity readout – plate reader, dry powder samples, cytotoxicity control for PAX8 inhibitor project, dose response (AID 743021)
[5] = A2780 cell killing – plate reader, dry powder samples, cytotoxicity control, dose response (AID 743046);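 further: 0% = neutral control wells and -100% = cytotoxic reference compound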
[6] = toxicity toward immortalized ovarian surface epithelium – cell-based, plate reader, dry powder samples, cytotoxicity control for PAX8 inhibitor project, dose response (AID 743045);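 further: 0% = neutral control median and -100% = positive control median; more negative values mean more cell killing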
[7] = OVCAR8 cell viability loss – plate reader, dry powder samples, PAX8 project, dose response (AID 743197)
[8] = IGROV1 cell killing – plate reader, dry powder samples, PAX8 inhibitor project, dose response (AID 743043);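 further: more negative means fewer viable cells or more cytotoxicity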
[9] = OVCAR-3 cell viability loss – plate reader, dry powder samples, PAX8 inhibitor project, dose response (AID 743044); conditions: max activity: at 35 µM, active compounds read low unless noted
[10] = toxicity toward HepG2 liver cells – cell-based, plate reader, cherry-pick, antagonist series, cytotoxicity control, dose response (AID 743416);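 further: 0% = neutral control wells and -100% = positive control wells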

Measured: max activity

Cc1ccc(S(=O)(=O)N(C)C[C@H]2Oc3cc(C#Cc4ccncc4)ccc3S(=O)(=O)N([C@@H](C)CO)C[C@H]2C)cc1
inactive: [1] | [2] | [3] | [4] | [5]

O=C1CN(S(=O)(=O)Cc2ccccc2)C[C@@H]2[C@H](c3ccc(C#Cc4ccc(F)cc4)cc3)[C@H](CO)N12
inactive: [1] | [2] | [3] | [4] | [6] | [7]

Cc1cccc(S(=O)(=O)N2CCCCN3[C@H](CO)[C@H](c4ccc(C#CC(C)C)cc4)[C@H]3C2)c1
inactive: [1] | [2] | [3] | [4] | [5]

COc1cccc(S(=O)(=O)Nc2ccc3c(c2)[C@@H]2C[C@@H](CC(=O)NCc4ccc(Cl)cc4)O[C@@H](CO)[C@@H]2O3)c1
not listed: [8] | [9] | [10]
inactive: all other assays above

C[C@@H]1CN([C@@H](C)CO)C(=O)Cc2cc(NC(=O)Nc3ccc4c(c3)OCO4)ccc2O[C@H]1CN(C)CC1CCCCC1
not listed: [8] | [9] | [10]
inactive: all other assays above

C[C@H]1CCCCO[C@H](CN(C)C(=O)Nc2ccc(C(F)(F)F)cc2)[C@@H](C)CN([C@@H](C)CO)C(=O)c2cc(NC(=O)CCC(F)(F)F)ccc2O1
not listed: [8] | [9] | [10]
inactive: all other assays above

COc1cccc2sc(N(CCCN(C)C)C(=O)CCS(=O)(=O)c3ccccc3)nc12
inactive: [1] | [2] | [3] | [4] | [6] | [5]

CCCC#Cc1ccc([C@@H]2[C@H](CO)N3CCCCN(S(=O)(=O)Cc4ccccc4)C[C@@H]23)cc1
not listed: [8] | [9] | [10]
inactive: all other assays above

OC[C@@H]1[C@H](c2ccc(-c3ccc(F)cc3)cc2)[C@@H]2CN(CCC(F)(F)F)CCCCN12
inactive: [1] | [2] | [3] | [4] | [6] | [5]

C[C@@H]1CN([C@@H](C)CO)C(=O)Cc2cc(NC(=O)Nc3ccc(C(F)(F)F)cc3)ccc2O[C@H]1CN(C)Cc1ccc2c(c1)OCO2
inactive: [1] | [2] | [3] | [4] | [6] | [5]

C[C@H](CO)N1C[C@H](C)[C@H](CN(C)S(=O)(=O)c2ccc(Cl)cc2)OCc2ccccc2-c2c(n(C)c3ccccc23)C1=O
inactive: [1] | [2] | [3] | [4] | [6] | [5]

C[C@@H]1CCCCO[C@H](CN(C)Cc2ccc(Cl)c(Cl)c2)[C@@H](C)CN([C@@H](C)CO)C(=O)c2cc(NC(=O)Cc3ccccc3)ccc2O1
inactive: [1] | [2] | [3] | [4] | [6] | [5]

Cc1ccc(S(=O)(=O)N(C)C[C@H]2OCCCC[C@H](C)Oc3ccc(NS(=O)(=O)c4ccc(F)cc4)cc3C(=O)N([C@H](C)CO)C[C@@H]2C)cc1
inactive: [1] | [2] | [3] | [4] | [6] | [5]

C[C@@H]1CN([C@@H](C)CO)C(=O)c2cc(NC(=O)Nc3ccc(C(F)(F)F)cc3)ccc2O[C@@H](C)CCCCO[C@H]1CN(C)Cc1ccc2c(c1)OCO2
inactive: [1] | [2] | [3] | [4] | [6] | [5]

O=C(Nc1cccc(F)c1)N1CCCCN2[C@@H](CO)[C@@H](c3ccc(-c4ccccc4F)cc3)[C@@H]2C1
not listed: [8] | [9] | [10]
inactive: all other assays above

Cc1ccc(S(=O)(=O)Nc2ccc3c(c2)CC(=O)N([C@@H](C)CO)C[C@@H](C)[C@H](CN(C)Cc2ccc(Cl)c(Cl)c2)O3)cc1
not listed: [8] | [9] | [10]
inactive: all other assays above

C[C@@H]1CN([C@@H](C)CO)C(=O)Cc2cc(NS(=O)(=O)c3cccs3)ccc2O[C@H]1CN(C)Cc1ccc(C(F)(F)F)cc1
not listed: [8] | [9] | [10]
inactive: all other assays above

C[C@H](CO)N1C[C@H](C)[C@@H](CN(C)Cc2ccccc2)Oc2ccc(NC(=O)Nc3ccc(C(F)(F)F)cc3)cc2CC1=O
not listed: [8] | [9] | [10]
inactive: all other assays above

COc1cccc(S(=O)(=O)N2CC[C@@H]3[C@@H](CO)Nc4ccc(-c5ccccc5OC)cc4[C@@H]32)c1
inactive: [1] | [2] | [3] | [4] | [5]

O=C(Nc1ccc(C(F)(F)F)cc1)N1C[C@@H]2N[C@H](C1)C2c1ccc(/C=C/c2ccccc2)cc1 (stereo partly specified)
inactive: [1] | [2] | [3] | [4] | [6] | [7]

C[C@H]1CCCCO[C@@H](CN(C)Cc2ccccc2)[C@@H](C)CN([C@@H](C)CO)C(=O)c2cc(NC(=O)Nc3ccc(C(F)(F)F)cc3)ccc2O1
inactive: [1] | [2] | [3] | [4] | [6] | [5]

O=S(=O)(Nc1cccc2cccnc12)c1ccccc1
inactive: [1] | [2] | [3] | [4] | [6] | [5]

COc1cccc(C#Cc2ccc([C@@H]3[C@H](C#N)N(C(=O)c4ccccn4)[C@H]3CO)cc2)c1
inactive: [1] | [2] | [3] | [8] | [9] 39.4% | [6]

CC(C)CC#Cc1ccc2c(c1)O[C@H](CN(C)S(=O)(=O)c1ccc(F)cc1)[C@H](C)CN([C@H](C)CO)S2(=O)=O
inactive: [1] | [2] | [3] | [8] | [6] | [5]

COc1ccc(S(=O)(=O)Nc2ccc3c(c2)CC(=O)N([C@@H](C)CO)C[C@H](C)[C@@H](CN(C)Cc2ccc(C(F)(F)F)cc2)O3)cc1
not listed: [4] | [9] | [10]
inactive: all other assays above

COc1cccc(C#Cc2ccc([C@H]3[C@@H](C#N)N(C(=O)c4ccccn4)[C@@H]3CO)cc2)c1
inactive: [1] | [2] | [3] | [8] | [9] -22.5% [at 0.26 µM, active compounds read low] | [6] | [7]

C[C@@H]1CN([C@H](C)CO)C(=O)CCCn2nncc2CO[C@H]1CN(C)Cc1ccc(Oc2ccccc2)cc1
inactive: [1] | [2] | [3] | [8] | [9] 10.8% [at 4.2 µM, active compounds read low] | [6] | [5] | [7]

CCCNC(=O)Nc1ccc2c(c1)OC[C@@H](C)N(Cc1ccc(-c3ccccn3)cc1)C[C@@H](C)[C@H](OC)CN(C)C2=O
inactive: [1] | [2] | [3] | [8] | [9] 19.6% [at 1 µM, active compounds read low] | [6] | [5] | [7]

O=C(Nc1ccccc1)N1CCCCN2[C@H](CO)[C@H](c3ccc(C#Cc4ccccc4)cc3)[C@H]2C1
not listed: [4] | [9] | [10]
inactive: all other assays above

C[C@@H]1CCCCO[C@H](CN(C)C(=O)NC2CCCCC2)[C@H](C)CN([C@@H](C)CO)C(=O)c2cc(NS(=O)(=O)c3ccc(Cl)cc3)ccc2O1
inactive: [1] | [2] | [3] | [8] | [9] -10.9% [at 0.26 µM, active compounds read low] | [6] | [5] | [7]

COc1cccc(C#Cc2ccc([C@@H]3[C@@H](C#N)N(C(=O)C4CCCCC4)[C@H]3CO)cc2)c1
inactive: [1] | [2] | [3] | [8] | [9] 22.8% [at 1 µM, active compounds read low] | [6] | [5]

C[C@H](O)C#Cc1ccc2c(c1)O[C@@H](CN(C)Cc1ccc(-c3ccccc3)cc1)[C@@H](C)CN([C@H](C)CO)S2(=O)=O
inactive: [1] | [2] | [3] | [8] | [9] -11.2% | [6] | [5]

O=C(Nc1ccc(F)cc1)N1C[C@@H]2N[C@H](C1)C2c1ccc(/C=C/c2ccccc2)cc1 (stereo partly specified)
inactive: [1] | [2] | [3] | [8] | [9] -17.6% | [6] | [5]

C[C@@H]1CN([C@@H](C)CO)C(=O)c2cc(NC(=O)Nc3ccc(F)cc3)ccc2O[C@@H](C)CCCCO[C@H]1CN(C)Cc1ccc(C(F)(F)F)cc1
inactive: [1] | [2] | [3] | [8] | [6]

N#C[C@H]1[C@@H](c2ccc(C#CC3CCCCC3)cc2)[C@@H](CO)N1S(=O)(=O)c1ccccc1
not listed: [4] | [9] | [10]
inactive: all other assays above

Cc1cccc(-c2ccc([C@H]3[C@H]4CN(S(=O)(=O)c5cccc(C)c5)CCCCN4[C@H]3CO)cc2)c1
inactive: [1] | [2] | [3] | [8] | [6] | [5]

Cn1nnnc1Sc1ncnc2scc(-c3ccc4c(c3)OCO4)c12
inactive: [1] | [2] | [3] | [4] | [10]

Cc1ccccc1-c1ccc2c(c1)O[C@H](CN(C)C(=O)Nc1ccc(C(F)(F)F)cc1)[C@H](C)CN([C@@H](C)CO)S2(=O)=O
inactive: [1] | [2] | [3] | [8] | [6] | [7]

COc1ccc(CN(C)C[C@@H]2OCCCC[C@H](C)Oc3ccc(NS(=O)(=O)c4ccc(C)cc4)cc3C(=O)N([C@H](C)CO)C[C@H]2C)cc1
inactive: [1] | [2] | [3] | [8] | [9] -36% | [6] | [5]
